In assay [1] the target is T1, Hexokinase-4 (Homo sapiens) + Glucokinase regulatory protein (Homo sapiens) (UniProt P35557+Q14397). In words: qHTS assay for inhibitors of recombinant human GCK-GKRP interaction: ADP-Glo assay (AID 743206).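 Further: plate controls were DMSO plus enzyme for no effect and no enzyme for full effect.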 The procedure, abridged: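 Pin-transferred compounds meet a 15 nM GST-GCK/15 nM FLAG-GKRP/2 uM S6P mix (dispense concentrations). ATP is then added to 0.4 mM final with 5 mM glucose, and the reaction runs 60 min at room temperature. ADP is quantified luminescently.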
T1 sequence (P35557 whole entry, looked up): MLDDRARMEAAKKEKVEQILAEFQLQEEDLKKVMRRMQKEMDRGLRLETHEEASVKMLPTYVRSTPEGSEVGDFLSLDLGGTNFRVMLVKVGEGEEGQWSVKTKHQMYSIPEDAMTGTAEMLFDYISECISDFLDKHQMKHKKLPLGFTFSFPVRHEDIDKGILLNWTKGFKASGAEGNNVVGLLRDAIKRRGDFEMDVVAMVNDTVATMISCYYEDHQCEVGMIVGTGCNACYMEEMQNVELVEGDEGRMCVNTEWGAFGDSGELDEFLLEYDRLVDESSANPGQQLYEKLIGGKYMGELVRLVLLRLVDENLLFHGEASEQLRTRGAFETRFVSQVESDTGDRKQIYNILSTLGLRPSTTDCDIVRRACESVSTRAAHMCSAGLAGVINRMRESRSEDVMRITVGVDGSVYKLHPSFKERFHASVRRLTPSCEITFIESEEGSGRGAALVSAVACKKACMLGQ
T1 sequence (Q14397 whole entry, looked up): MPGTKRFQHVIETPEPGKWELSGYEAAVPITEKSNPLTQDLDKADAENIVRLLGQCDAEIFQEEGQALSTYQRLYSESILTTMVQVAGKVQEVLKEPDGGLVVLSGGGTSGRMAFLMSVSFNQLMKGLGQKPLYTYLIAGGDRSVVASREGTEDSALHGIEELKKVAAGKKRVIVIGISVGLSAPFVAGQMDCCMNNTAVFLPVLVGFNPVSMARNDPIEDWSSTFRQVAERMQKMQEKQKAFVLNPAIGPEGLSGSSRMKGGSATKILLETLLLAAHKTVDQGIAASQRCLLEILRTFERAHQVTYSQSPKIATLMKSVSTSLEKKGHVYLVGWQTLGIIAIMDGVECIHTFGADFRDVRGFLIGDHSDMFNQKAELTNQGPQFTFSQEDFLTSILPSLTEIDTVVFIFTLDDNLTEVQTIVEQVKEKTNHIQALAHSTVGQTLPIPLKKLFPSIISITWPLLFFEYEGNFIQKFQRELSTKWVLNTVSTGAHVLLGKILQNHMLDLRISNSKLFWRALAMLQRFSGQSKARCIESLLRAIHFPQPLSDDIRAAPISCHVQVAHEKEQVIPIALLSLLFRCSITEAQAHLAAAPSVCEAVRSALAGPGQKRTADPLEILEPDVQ
For orientation: Quantitative high-throughput screening tests each substance at several concentrations.

The target of assay [2] is T1, Hexokinase-4 (Homo sapiens) + Glucokinase regulatory protein (Homo sapiens). In words: qHTS assay for inhibitors of recombinant human GCK-GKRP interaction: HTRF assay (AID 743207).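 Further: 0% = DMSO with GCK present and -100% = DMSO wells lacking GCK.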 Put shortly:
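HTRF binding of 5 nM GST-GCK and 5 nM FLAG-GKRP with 2 uM S6P in pH 7.1 Hepes buffer (MgCl2, KCl, DTT, Tween 20, BSA). Anti-FLAG XL665 and anti-GST donor added, 60 min at room temperature; 665/615 nm read, normalized to with- and without-GCK controls.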

The nature of assay [3]: qHTS Assay for Identifying Gametocytocidal Compounds (AID 743244).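 Further: on the % scale 0 is the no-effect control and ±100 the full control effect; actives lower the fluorescent signal which means gametocytes are killed.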 The settings on record: P. falciparum 3D7 stage III-V gametocytes, alamarBlue, 72 h; max response: stronger effect = lower value. Put shortly: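 Compounds are pinned into medium, gametocytes (stage III–V, 3D7, 20,000 cells/well) added, and plates held 72 h at 37 °C in 5% CO2. AlamarBlue follows for 24 h before fluorescence reading.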

Assay [4] can be described thus: qHTS profiling of the MIPE4 collection as inhibitors of Plasmodium falciparum (3D7) proliferation (AID 743344; call rule not given here;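 further: scaled between DMSO vehicle wells and 0.29 µM artemisinin as full inhibition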). The settings on record: P. falciparum 3D7 in erythrocytes, SYBR Green DNA fluorescence, 72 h; at 28.5 µM (top of the series) unless noted. The procedure, abridged:
(§1)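 Parasite DNA was quantified by SYBR Green I fluorescence (ex 485, em 535 nm) after overnight lysis in saponin/Triton buffer at room temperature. Cultures at 0.3% parasitemia and 2.5% hematocrit were first exposed to compound for 72 h at 37 C; signals were normalised to artemisinin (0.29 uM) and vehicle wells.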

The nature of assay [5]: qHTS profiling of the MIPE4 collection as inhibitors of Plasmodium falciparum (DD2) proliferation (AID 743345; call rule not given here). The settings on record: P. falciparum Dd2 in erythrocytes, SYBR Green DNA, 72 h; at 28.5 µM (top of the series) unless noted. Put shortly: as §1
The nature of assay [6]: qHTS profiling of the MIPE4 collection as inhibitors of Plasmodium falciparum (DD2) proliferation (Rep 2) (AID 743346; call rule not given here). The settings on record: P. falciparum Dd2 in erythrocytes, SYBR Green DNA, 72 h; at 28.5 µM (top of the series) unless noted. The procedure, abridged:
as §1

Assay [7] is described as follows: qHTS profiling of the MIPE4 collection as inhibitors of Plasmodium falciparum (HB3) proliferation (AID 743347; call rule not given here;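 further: plate controls were DMSO vehicle wells for no effect and artemisinin wells for full effect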). The settings on record: P. falciparum HB3 in erythrocytes, SYBR Green DNA, 72 h; at 28.5 µM (top of the series) unless noted. Put shortly:
as §1

A short description of assay [8]: High-throughput drug toxicity screening in the BPDCN cell line Cal-1 (AID 1224825; call rule not given here). The settings on record: Cal-1 BPDCN cell viability, qHTS; at 45.8 µM (top of the series) unless noted. Put shortly:
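CellTiter-Glo luminescence after 48 h compound exposure; percent activity scaled with DMSO as 100% and bortezomib (9.2 uM final) as 0%. Cal-1 cells seeded at 500/well in RPMI, 10% FBS, no phenol red.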

Assay [9] is described as follows: qHTS assay for measurement of the activity of small molecule inhibitors on Zika virus induced Caspase-3 activity in human iPSC derived neural progenitor cells (hNPCs) (AID 1224857). Further: nearly all actives have a fitted effect of over 65% in size. Further: potency means the concentration at half of the fitted maximal effect. The procedure, abridged:
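Pretreat hNPCs with compound 1 h; infect ZIKV 2 FFU/cell; 6 h 37 C, 5% CO2; Caspase-Glo 3/7, 30 min RT; luminescence; normalize to no-virus and virus-only wells.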

Assay [10] in a line: qHTS Screen of the MIPE 4.0 Collection Against Ewings Sarcoma (RDES) (AID 1259252). Further: nearly all actives have a fitted effect of over 35% in size. Further: potency means the concentration at half of the fitted maximal effect. Put shortly: (§2)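 Dose series incubated 48 h with cells in RPMI plus 5% FBS, glutamine and penicillin/streptomycin; cell viability then quantified via CellTiter-Glo.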
The nature of assay [11]: qHTS Screen of the MIPE 4.0 Collection Against Ewings Sarcoma (TC71) (AID 1259253). Further: nearly all actives have a fitted effect of over 40% in size. Further: potency means the concentration at half of the fitted maximal effect. The procedure, abridged: as §2
A short description of assay [12]: qHTS Screen of the MIPE 4.0 Collection Against Ewings Sarcoma (EW8) (AID 1259255). Further: nearly all actives have a fitted effect of over 35% in size. Further: potency means the concentration at half of the fitted maximal effect.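 On viability: 100% = DMSO-treated cells and 0% = medium-only wells without cells.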 The procedure, abridged: as §2
The nature of assay [13]: qHTS Screen of the MIPE 4.0 Collection Against Ewings Sarcoma (TC32) (AID 1259256). Further: nearly all actives have a fitted effect of over 45% in size. Further: potency means the concentration at half of the fitted maximal effect. Put shortly: as §2
Assay [14] can be described thus: qHTS assay for measurement of the activity of small molecule inhibitors on Zika virus induced Caspase-3 activity in human astrocytoma cells (AID 1224859).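 Further: plate controls were ZIKV-infected untreated cells for no effect and uninfected cells for full effect.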 Put shortly:
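Human SNB-19 astrocytoma cells in RPMI 1640 with 10% FBS receive compound one hour ahead of Zika virus at 2 FFU/cell. After 6 h infection, caspase-3/7 activity is detected by Caspase-Glo luminescence.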

A short description of assay [15]: qHTS assay for cell viability of HEK293 cells (AID 743288). Further: on the % scale 0 is the no-effect control and ±100 the full control effect; nearly all actives have a fitted effect of over 50% in size. The settings on record: ATP luminescence (CellTiter-Glo), 18 h; max response: stronger effect = lower value. The procedure, abridged:
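Steps: plate 2,000 parental HEK293 cells per well; incubate ≥5 h, 37 C; add compounds in DMSO; incubate 18 h, 37 C; add CellTiter-Glo; wait 30 min at room temperature; read luminescence.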

Assay [16] in a line: qHTS assay for cell viability of the p53RE-bla HCT-116 cell line (AID 743292). Further: on the % scale 0 is the no-effect control and ±100 the full control effect; nearly all actives have a fitted effect of over 55% in size. Put shortly:
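In this qHTS counter-screen, metabolically competent p53RE-bla HCT-116 cells were counted via their ATP content. Compounds were applied for 16 h at 37 C and luciferase-coupled luminescence was measured.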

“And” between values parts separate entries of the source, which are not always exact repeats. Identical values can stand only once. Results filed as inconclusive are left out. Where a structure was tested more than once in an assay, its records may differ in their call. The source made the active and inactive calls. Unless noted, the call rests on the fitted dose curve; in most records, active means well fitted curve in the direction sought with a large enough effect; inconclusive means small, poorly fitted or top-dose-only effect, or another doubt; inactive means no such curve, though single readings can be large; an effect the other way counts as inactive or inconclusive.

Consider `Clc1ccc2nsnc2c1NC1=NCCN1`, for which the Potency entry in assay [1], in [2], in assay [10], in assay [11], in assay [12] and in assay [13] was “inactive” each time. In addition, in assay [3], the max response is 11.7% (inactive) and 4.37% (inactive). Besides, the parasite growth, % of DMSO control in assay [4] stood at 73.6%. In [5], the parasite growth remaining, % of DMSO control (lower = more inhibition) is 98.6%. For the same compound, the parasite growth, % of control (lower = inhibition) in assay [6] came to 45.7%. The growth, % of control in [7] came to 67.7%. The viability (% of control) in [8] was found to be 57%. The Potency result in [9] is “inactive and 20.9 µM (active)”.
Take `COc1ccccc1OCC(O)CN1CCN(CC(=O)Nc2c(C)cccc2C)CC1` (stereo not drawn): the Potency result in [1], in assay [2], in assay [9], in assay [10], in assay [11] and in assay [12] was “inactive” in each case. Moreover, the Potency result in [13] was “inactive”. Further, the max response in assay [3] is 19.4% (inactive) and 42.5% (inactive). Also, the parasite growth, % of DMSO control in assay [4] stood at 126%. The parasite growth remaining, % of DMSO control (lower = more inhibition) in [5] stood at 97.5%. For the same compound, the parasite growth, % of control (lower = inhibition) in assay [6] was determined as 193%. In assay [7], this compound showed a growth, % of control of 101%. In addition, the viability (% of control) in assay [8] is 18.6%.
Regarding `CN(C)C(=O)C(CCN1CCC(O)(c2ccc(Cl)cc2)CC1)(c1ccccc1)c1ccccc1`, the viability (% of control) in assay [8] amounted to 12.1%. Besides, the Potency entry in assay [9] and in assay [14] was “inactive” throughout. Also, the figures for the Potency in [11], in assay [12] and in [13] were 20.9 µM (active), 16.6 µM (active) and 18.7 µM (active), respectively.
`Nc1nc2c(ncn2COC(CO)CO)c(=O)[nH]1`: the Potency result in assay [2], in [9] and in assay [13] was “inactive” throughout. Moreover, the max response in assay [3] is -13.4% (inactive) and 3.21% (inactive). Besides, the parasite growth, % of DMSO control in [4] worked out at 91.1%. Moreover, in [5], the parasite growth remaining, % of DMSO control (lower = more inhibition) worked out at 92.5%. Besides, the parasite growth, % of control (lower = inhibition) in [6] was 84.9%. The compound also showed a growth, % of control in [7] of 49%. In [8], the viability (% of control) was 3.13%. Moreover, the Potency in assay [10] is 26.4 µM (active); in assay [11], 23.5 µM (active).
Consider `NCCS(=O)(=O)O`, for which the Potency result in [1], in assay [2], in assay [16], in [9], in assay [14] and in assay [10] was “inactive” in each case. Moreover, the Potency entry in [11] and in assay [12] was “inactive” in each case. In addition, the max response was -8.78% (inactive) and 22.4% (inactive) in assay [3]; 10.5% (inactive) in [15]. Moreover, the parasite growth, % of DMSO control in assay [4] was 102%. In addition, the parasite growth remaining, % of DMSO control (lower = more inhibition) in assay [5] worked out at 102%. In assay [6], the parasite growth, % of control (lower = inhibition) came to 90.9%. In addition, the growth, % of control in [7] worked out at 110%. For the same compound, the viability (% of control) in assay [8] came out at 133%.
For the compound `NC(=O)OCC(COC(N)=O)c1ccccc1`, the Potency entry in assay [2], in assay [9] and in [10] was “inactive” throughout. Besides, the max response in assay [3] is 0.706% (inactive) and 21.3% (inactive). Further, the parasite growth, % of DMSO control in assay [4] was found to be 97.2%. In [5], the parasite growth remaining, % of DMSO control (lower = more inhibition) turned out to be 97.8%. The parasite growth, % of control (lower = inhibition) in [6] was 95.5%. Also, the growth, % of control in assay [7] was 63.7%. Also, the viability (% of control) in assay [8] was 96.1%. For the same compound, in [13], the Potency was 5.9 µM (active).
